Assay outcomes (PubChem)
KB-V1 cytotox – kills drug-selected multidrug resistant KB-V1 cells. Potency, µM (series often up to 46.1 µM), actives largely listed as cytotoxic. AID 1347076. KB-V1 MDR cells viability, CellTiter-Glo, 72 h. 400,000 tested, 3.4% active; note: % is set by controls: 0 for no effect and ±100 for the full control effect; nearly all actives have a fitted effect of over 60% in size
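In this primary screen, KB-V1 cells overexpressing P-gp are incubated with library compounds (lowest to highest concentration) for 72 h at 37 degrees C before a luminescent ATP viability read.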
TSG101-PTAP inh – blocks PTAP/TSG101 interaction to inhibit HIV-1 budding; Q99816; Fluorescence polarization, FITC-PTAP peptide / Tsg101 binding; Potency, µM (highest dose often 115 µM), without a hit: top-dose activity change, negative = inhibition, actives largely listed as inhibitors; 340,000 tested, under 10 active; AID 493005; active = well fitted inhibition curve with a large enough effect in the main read-out, with a control signal flat, not every such curve was filed as active; inconclusive = small, poorly fitted or top-dose-only effect, or effect the other way, or a change in a side signal; inactive = no such curve, though single readings can be large or run the other way; note: % of control where 0% means no effect
Target sequence (Q99816 whole entry, looked up): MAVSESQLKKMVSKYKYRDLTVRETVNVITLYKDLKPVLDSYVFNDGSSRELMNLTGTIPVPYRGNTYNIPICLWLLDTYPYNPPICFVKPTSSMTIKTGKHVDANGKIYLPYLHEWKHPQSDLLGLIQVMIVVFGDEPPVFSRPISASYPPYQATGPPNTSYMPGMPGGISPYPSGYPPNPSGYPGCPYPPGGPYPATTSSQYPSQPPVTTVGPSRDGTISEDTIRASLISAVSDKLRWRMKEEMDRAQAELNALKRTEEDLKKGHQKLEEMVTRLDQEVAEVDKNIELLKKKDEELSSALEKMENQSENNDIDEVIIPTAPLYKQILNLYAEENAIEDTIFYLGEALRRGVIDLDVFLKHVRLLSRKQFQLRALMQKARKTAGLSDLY
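Steps: Tsg101 binding domain dispensed (10 uM final), compounds pinned in DMSO, FITC-labeled PTAP-motif peptide added (50 nM final); after 20 min binding at room temperature, polarization measured.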
MCF10A rereplic – inducers of DNA re-replication in MCF 10A breast cells | AID 624296 | 350,000 tested, 2.9% active | MCF 10A DNA re-replication, Hoechst nuclear intensity, 48 h | Potency, µM (series often up to 46.1 µM), for inactives: top-dose activity, positive = re-replication, actives largely listed as activators; note: % of control where 0% means no effect; nearly all actives have a fitted effect of over 50% in size
SW480 rereplic – DNA re-replication induction in SW480 cells; SW480 DNA re-replication, Hoechst DNA content imaging, 48 h; Potency, µM (series often up to 46.1 µM), for the others: top-dose re-replication activation, usual class: activators; 340,000 tested, 1.8% active; AID 624297; note: % of control where 0% means no effect; nearly all actives have a fitted effect of over 55% in size
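Per well, 250 cells were exposed to pinned compound for 48 hr. Nuclear DNA was visualised with Hoechst (40 min, 37 C) and total object intensity recorded by fluorescence scanning.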
RGS4 inh – inhibitors of human regulator of G protein signaling 4; P49798; Transcreener GDP fluorescence polarization, RGS4-accelerated GTP hydrolysis; Potency, µM (doses to about 114 µM), for inactives: at the top dose activity change, negative = inhibition, hits mostly inhibitors; 390,000 tested, 0.039% active; AID 504845; note: % is set by controls: 0 for no effect and ±100 for the full control effect; nearly all actives have a fitted effect of over 75% in size
Target sequence (P49798 whole entry, looked up): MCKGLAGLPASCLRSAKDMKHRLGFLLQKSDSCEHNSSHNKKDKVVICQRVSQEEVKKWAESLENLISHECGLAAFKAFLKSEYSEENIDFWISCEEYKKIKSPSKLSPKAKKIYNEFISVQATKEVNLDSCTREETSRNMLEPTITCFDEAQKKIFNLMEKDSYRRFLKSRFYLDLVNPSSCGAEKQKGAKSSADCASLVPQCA
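MLSMR compounds (23 nl, pin-transferred) preincubated 10 min at room temperature with a 500nM (2x) first reagent, then RGS4 at 900nM (2x) plus Transcreener GDP mix added; fluorescence polarization (620/688 nm) read before and after 90 min at 30 °C.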
KB-3-1 tox – KB-3-1 parental cell cytotoxicity; KB-3-1 viability, CellTiter-Glo ATP luminescence, 72 h; Potency, µM (top dose mostly 46.1 µM), usual class: cytotoxic; 400,000 tested, 1.4% active; AID 1347075; note: % is set by controls: 0 for no effect and ±100 for the full control effect; nearly all actives have a fitted effect of over 60% in size
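Multi-concentration cytotoxicity screen in KB-3-1 cells grown in DMEM lacking phenol red with 10% FBS. After 72 h at 37 °C with compound, ATP-dependent luminescence was recorded.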
* marks the source's active call; other numbers are inactive results; i = inactive; ? = inconclusive; nt = no result given; [ ] = another dose, or the depositor's remark. Sampled rows, rich in hits. Any-hit rate of the full collection: about 6.6%. Unless noted, calls come from the whole dose curve; as a rule, active = well fitted curve in the direction sought with a large enough effect; inconclusive = small, poorly fitted or top-dose-only effect, or another doubt; inactive = no such curve, though single readings can be large; an effect the other way counts as inactive or inconclusive. Potency is the fitted concentration of half-maximal effect.

SMILES	KB-V1 cytotox	TSG101-PTAP inh	MCF10A rereplic	SW480 rereplic	RGS4 inh	KB-3-1 tox
COc1ccc(-c2nc3nc(C)cc(N4CCN(c5cccc(C(F)(F)F)c5)CC4)n3n2)cc1	i	nt	nt	nt	-11%	i
Cc1cc2oc(=O)cc(CN3CCN(S(=O)(=O)c4ccc5c(c4)OCCO5)CC3)c2cc1C	i	-2%	1%	-2%	-1%	i
C=CCc1c(C)nc(-c2ccccc2)nc1N/N=C/c1ccncc1	i	-10%	25%	23µM*	0%	i
O=C(Nc1nc2ccccc2s1)C1c2ccccc2Oc2ccccc21	18µM*	-2%	?	?	-21%	i
Nc1ccc(-c2ccc(N)c([N+](=O)[O-])c2)cc1[N+](=O)[O-]	i	0%	3%	-41%	-36%[56.9 µM]	i
CCOC(=O)C1CCCN(C(=O)c2ccc3c(=O)n(CCOC)c(=S)[nH]c3c2)C1 (configuration not stated)	23µM*	nt	?	0%	?	i
Cc1ccc(OCC(=O)Nn2c(C)nc3ccccc3c2=O)c(C(C)C)c1	18µM*	-6%	-1%	-3%	12%	i
O=C(Cn1c2ccccc2c(=O)c2ccccc21)Nc1cccc(F)c1	i	1%	12µM*	18µM*	?	i
Cc1ccc(C)n1-c1ccc(C(=O)/C=C/N(C)C)cc1	i	-2%	23µM*	?	-13%	i
C/C(=C(/CCO)SS/C(CCO)=C(\C)N(C=O)Cc1cnc(C)nc1N)N(C=O)Cc1cnc(C)nc1N	nt	nt	1%	1%	nt	nt
CCN(Cc1nc(-c2ccc(OC)c(OC)c2)no1)S(=O)(=O)c1ccc(OC)cc1	?	nt	nt	nt	3%	i
COc1cccc(NC(=O)c2ccccc2-c2nc(-c3ccccc3)no2)c1	?	-1%	-2%	3%	36%	i
CCc1ccc(OCCOCC(O)CN2CCN(Cc3ccc(Cl)cc3)CC2)cc1 (configuration not stated)	i	0%	15µM*	?	4%	?
Cc1ccc(C(=O)Nc2cc3cc(Cl)ccc3oc2=O)cc1	nt	nt	nt	nt	2%	nt
CC(=O)N1c2ccc(S(=O)(=O)N3CCCC(C(=O)N4CCC(C)CC4)C3)cc2CC1C (configuration not stated)	21µM*	-2%	-1%	-7%	12%	i
CCS(=O)(=O)N1CCC(C(=O)NC2CCCCC2)CC1	i	3%	?	-5%	9%	i
COc1ccc(C)cc1NC(=O)c1nnn(Cc2cccc(F)c2)c1N	i	0%	27%	20%	2%	?
O=C(CN1CCN(C(=O)CNC(=O)c2ccc(-c3ccccc3)cc2)CC1)Nc1ccccc1Cl	8.2µM*	nt	nt	nt	nt	?
Cc1cccc(C)c1-n1nnnc1C(c1ccnc2ccccc12)N1CCCN(C(=O)OC(C)(C)C)CC1 (configuration not stated)	i	nt	nt	nt	nt	?
Cn1nc(C(F)(F)F)c(-c2ccc(Br)cc2)c1NC(=O)Nc1ccc(F)cc1F	?	1%	21µM*	-1%	4%	?
CCCCC(=O)N1C/C=C\C(c2ccc(OC)cc2)N(Cc2ccc(F)cc2)C(=O)C1C (configuration not stated)	nt	nt	nt	nt	-16%	nt
COc1ccc(NC(=O)CN2CCCN(Cc3ccc(Cl)cc3)S2(=O)=O)cc1Cl	i	nt	nt	nt	7%	i
Cc1cc(NC(=O)CSc2nc(-c3cccs3)nc3ccccc23)no1	?	-2%	15µM*	5.8µM*	-4%	5.8µM*
COc1ccc(NC(=O)CCCCC#Cc2ccccc2)cc1	i	1%	-2%	-9%	-22%	i
O=C(CN1CCN(c2ccc(F)cc2)CC1)N1CCC(Cc2ccccc2)CC1	?	-1%	8.2µM*	8.2µM*	-15%	i
SMILES	KB-V1 cytotox	TSG101-PTAP inh	MCF10A rereplic	SW480 rereplic	RGS4 inh	KB-3-1 tox
COc1ccccc1C(=O)Nc1ccc(Cc2ccncc2)cc1	9.2µM*	-1%	-37%	4%	-17%	?
O=C(Nc1ccc(F)cc1)C(Sc1nc2ccccc2[nH]1)c1ccccc1 (configuration not stated)	?	-2%	12µM*	?	11%	?
Cc1ccc(-c2c(C(=O)NCCc3ccccc3)oc(=O)c3ccccc23)cc1	nt	nt	nt	nt	14%	nt
CN(C)c1ccc(CCc2ccnc3ccccc23)cc1	i	nt	nt	nt	nt	i
COc1ccc(C(C)=O)cc1CSc1nnc(Nc2ccccc2)s1	8.2µM*	0%	5%	1%	-28%	?
CCOC(=O)c1cnc(-n2nc(C)cc2C)nc1NCCc1ccccc1	0.73µM*	-1%	?	14%	-19%	i
CCCS(=O)(=O)c1nc(S(=O)(=O)c2ccc(C)cc2)c(NCCCOC(C)C)s1	nt	nt	nt	nt	-5%	nt
CCCCOCCCNC(=O)C[C@@H]1C[C@@]2(C(=O)OC)CC(C)(C)CC=C2N(Cc2cccc3ccccc23)C1=O	21µM*	nt	nt	nt	nt	?
CC1CC(Nc2ccccc2)c2ccccc2N1C(=O)c1cccnc1 (configuration not stated)	i	-4%	?	9%	3%	i
Cc1ccccc1NC(=O)c1ccc(Nc2c([N+](=O)[O-])cc([N+](=O)[O-])c3ccccc23)cc1	16µM*	3%	-3%	6%	-22%	i
O=c1cc(N2CCCCC2)c(-c2ccccc2)nn1Cc1ccc(F)cc1	i	-5%	?	-13%	-14%	?
C1CCCCCC(NCCN2CCNCC2)CCCCC1	?	1%	?	?	-16%	16µM*
COc1ccc2nc(N3C(=O)CNC3=S)sc2c1	5.8µM*	-4%	?	4%	-18%	?
S=Cc1nc2ccccc2[nH]1	i	nt	nt	nt	nt	?
COc1ccc(N2C[C@H](CSC)[C@@H](CC(=O)Nc3ccc(Br)cc3)C2=O)cc1	8.2µM*	nt	nt	nt	nt	i
CCN(C(=O)Cn1ncc2c(=O)oc3ccc(C)cc3c21)c1cc(OC)ccc1OC	i	nt	nt	nt	2%	i
CCCn1c2ccccc2c2cnn(CC(=O)N(Cc3ccccc3)C(C)C)c(=O)c21	i	nt	nt	nt	-5%	i
COc1ccc(C2CC(c3ccccc3C(F)(F)F)=NN2c2ccc(S(N)(=O)=O)cc2)cc1 (configuration not stated)	?	-2%	1.8µM*	0.73µM*	12%	?
COc1ccc(/C=C2\SC(=S)N(CCC(=O)Nc3ccc(O)cc3)C2=O)cc1	i	0%	?	1%	-19%	i
O=C(N/N=C/c1ccc(F)cc1)c1c(O)c2ccccc2[nH]c1=O	10µM*	0%	?	nt	-7%	?
